CRFBP-R2 agonist = CRF-BP/CRF-R2 complex agonism. HEK293 CRF-R2/CRF-BP, calcium dye fluorescence (FLIPR); percent of saturating CRF peptide response. activation, % at 13.2 µM. actives 0.46% (n = 350,000);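 active = activation of at least 50%, plus an integration ratio under a set limit after plate pattern correction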;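 note: plate controls were neutral control wells without compound for no effect and CRF at EC100 for full effect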
IDE cell inh = inhibitors of human insulin-degrading enzyme in cells; P14735; HEK cells, FAbetaB cleavage, fluorescence polarization; inhibition, % at 5.59 µM; actives 0.41% (n = 320,000); AID 434962;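 active = percent inhibition above the average of all tested compounds plus 3 SD, set per screening campaign, cut at about 16% in these data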;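 note: IDE supplied by intact live HEK cells; FP after avidin binding of uncleaved biotin substrate so inhibition keeps polarization high; 0% = DMSO wells and 100% = 60 µM reference IDE inhibitor Ii1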
Target sequence (P14735 whole entry, looked up): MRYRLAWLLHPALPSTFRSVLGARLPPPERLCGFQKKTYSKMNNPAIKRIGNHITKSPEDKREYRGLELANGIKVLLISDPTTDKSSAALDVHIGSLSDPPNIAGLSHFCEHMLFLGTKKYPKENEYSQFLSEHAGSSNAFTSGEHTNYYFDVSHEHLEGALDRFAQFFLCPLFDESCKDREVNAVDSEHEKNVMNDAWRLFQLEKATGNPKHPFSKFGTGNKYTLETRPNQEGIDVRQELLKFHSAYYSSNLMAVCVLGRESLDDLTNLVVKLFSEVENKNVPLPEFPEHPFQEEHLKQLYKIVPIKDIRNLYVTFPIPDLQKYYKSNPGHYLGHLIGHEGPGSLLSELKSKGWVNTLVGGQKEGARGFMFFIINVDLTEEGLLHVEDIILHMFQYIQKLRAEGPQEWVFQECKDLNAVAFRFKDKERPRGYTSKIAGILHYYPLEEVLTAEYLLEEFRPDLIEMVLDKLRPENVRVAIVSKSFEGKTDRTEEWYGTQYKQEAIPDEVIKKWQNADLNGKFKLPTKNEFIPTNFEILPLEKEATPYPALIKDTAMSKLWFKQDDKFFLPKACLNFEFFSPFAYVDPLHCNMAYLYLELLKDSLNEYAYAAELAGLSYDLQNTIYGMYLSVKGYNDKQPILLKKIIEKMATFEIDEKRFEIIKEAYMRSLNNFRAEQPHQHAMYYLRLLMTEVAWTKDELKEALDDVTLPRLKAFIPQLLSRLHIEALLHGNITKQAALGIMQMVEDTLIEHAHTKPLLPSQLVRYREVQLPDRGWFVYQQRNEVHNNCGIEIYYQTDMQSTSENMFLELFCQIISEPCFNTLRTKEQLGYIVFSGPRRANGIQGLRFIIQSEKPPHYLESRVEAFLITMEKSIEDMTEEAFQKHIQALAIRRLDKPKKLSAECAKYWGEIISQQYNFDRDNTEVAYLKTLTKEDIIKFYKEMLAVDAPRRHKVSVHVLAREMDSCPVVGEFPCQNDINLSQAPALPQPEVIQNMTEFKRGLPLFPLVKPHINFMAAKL
IDE act = boosts human insulin-degrading enzyme activity in HEK cells. P14735. FAbeta-B cleavage, fluorescence polarization; 0% vehicle, 100% cell-free pure enzyme wells. activation, % at 5.96 µM. actives 0.073% (n = 340,000). AID 493087;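 active = activation above the mean of all tested compounds plus 3 SD, set per screening campaign, cut at about 17% in these data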
CRFBP-R2 block = blocks CRF-induced signaling of the CRF-BP/CRF-R2 complex | HEK293 CRF-R2/CRF-BP, CRF-induced calcium fluorescence | actives 0.59% (n = 350,000) | inhibition, % at 11.8 µM;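 active = inhibition of the ligand-induced calcium signal above about 50% at the single tested concentration, limit read from the data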
Cardiac RTF inh = cardiac RTF calcium desensitization. actives 0.12% (n = 340,000). inhibition, % at 7.15 µM. IANBD-labeled cardiac RTF, Ca2+ fluorescence. P19429+P45379;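 active = inhibition above the mean inhibition of all tested compounds plus 3 SD, cut at about 17% in these data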;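 note: assay run at fixed EC70 calcium of 1.6 mM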
RTF Ca sens act = cardiac RTF calcium sensitization. P19429+P45379. IANBD-labeled TnC RTF fluorescence at EC20 calcium; 0% EC20 calcium, 100% full calcium. activation, % at 7.2 µM. actives 0.24% (n = 340,000). AID 493008;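 active = activation above the mean over all tested compounds plus 3 SD, cut at about 30% in these data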;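 note: rise in fluorescence read as greater calcium sensitivity of cardiac thin filaments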
IDE cell inh cf = cellular human IDE inhibition, confirmation; shares compounds with IDE cell inh; HEK cells, FAbetaB cleavage, fluorescence polarization; actives 51% (n = 1,200); inhibition, % at 5.59 µM;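 active = mean inhibition across triplicate wells above the cutoff set by the earlier primary insulin-degrading enzyme screen, cut at about 16% in these data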;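 note: 0% = DMSO wells and 100% = 60 µM reference IDE inhibitor Ii1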
HEK293 tox = HEK cell cytotoxicity, counter-screen for IDE inhibitors; HEK293 cytotoxicity, ATP luminescence; actives 28% (n = 1,200); inhibition, % at 5.59 µM; shares compounds with IDE cell inh; in the data active = inhibition above about 22%;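 note: 0% = vehicle wells and 100% = reference cytotoxic drug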
Active calls of the source: *; . = not tested or not shown. Only some compounds are listed: those with a hit (about 1.5% of all), similar ones and a draw of the others.

SMILES | CRFBP-R2 agonist | IDE cell inh | IDE act | CRFBP-R2 block | Cardiac RTF inh | RTF Ca sens act | IDE cell inh cf | HEK293 tox
O=c1[nH]cnc2onc(-c3ccc(F)cc3)c12 | -1 | 1 | 6 | 8 | -1 | -3 | . | .
COc1ccc2nc(N3CCN(C(=O)c4ccc5ncsc5c4)CC3)sc2c1 | 2 | 17* | -20 | -2 | -6 | -1 | 11 | 30*
CCN1/C(=C\C(=S)Nc2ccccc2)Sc2ccccc21 | -1 | 21* | -5 | -13 | -3 | 1 | 2 | 13
Cc1cc(C)c2c(=O)n(CC(=O)Nc3cccc(F)c3)sc2n1 | 5 | 21* | -56 | -4 | -10 | 2 | 8 | 113*
COCCn1c(SC(C)C(=O)NCC2CCCO2)nc2scc(-c3ccc(F)cc3)c2c1=O (stereo unspecified) | -1 | -5 | 6 | 14 | -4 | -12 | . | .
O=C(NCc1ccc(F)c(F)c1)C1CCC(=O)N(CC2CCCCC2)C1 (stereo unspecified) | -1 | 0 | 6 | -12 | -9 | -1 | . | .
COc1ccccc1N=C1NC(=O)/C(=C/c2ccc(N(C)C)cc2)S1 | 79* | 53* | -70 | -86 | -87 | 48* | 56* | 53*
CC(=O)Nc1ccc(NS(=O)(=O)c2ccccc2)cc1 | 0 | -2 | 3 | -2 | -4 | 3 | . | .
COc1ccc(C(=O)NNC(=S)Nc2ccccc2)cc1 | -1 | 1 | 7 | 10 | 6 | 2 | . | .
Cc1ccc(-n2sc3ccccc3c2=O)cc1S(=O)(=O)N1CCCCC1 | 11 | 83* | -30 | -24 | -4 | -2 | 25* | 20
O=C(Nc1ccc2c(c1)CCC2)C1CCN(c2c3c(nc4ncnn24)CCC3)CC1 | -4 | 42* | -42 | -27 | -1 | -5 | 13 | 51*
COC(=O)c1sc(N)c(C(=O)OC)c1CSc1nnc(-c2ccccc2Cl)n1C | -4 | 16* | -4 | -25 | -12 | -4 | 5 | 10
CCN1C(=S)SC(=O)C1=C1C=C(C)N(Cc2ccco2)C(C)=C1 | 47 | 33* | -30 | -67 | -6 | 22 | 42* | 13
O=C(CCN1C(=O)c2ccccc2C1=O)Oc1ccc2ccccc2c1 | 2 | 8 | 2 | -17 | -3 | -3 | . | .
O=C(N/N=C\c1c(O)ccc2ccccc12)c1ccc(Cn2cccn2)o1 | 32 | 42* | -52 | -44 | -6 | 2 | 63* | 68*
CSc1ccc(C(=O)Nc2cc(S(=O)(=O)N3CCOCC3)ccc2N2CCOCC2)cc1[N+](=O)[O-] | -1 | . | 2 | 10 | -11 | 8 | . | .
CCN1/C(=C\C(C)=O)Sc2ccc(OC)cc21 | -1 | 1 | 3 | 1 | -6 | -3 | . | .
O=C(Cc1c2ccccc2nc2ccccc12)c1ccccc1 | -1 | -2 | 7 | 18 | 4 | 4 | . | .
CCOC(=O)C1=C(c2ccccc2)N=c2s/c(=C\c3ccc(O)cc3)c(=O)n2C1c1cccs1 (stereo unspecified) | 20 | 23* | -31 | -34 | -55 | -5 | 115* | 41*
Cc1c(NC(=O)COC(=O)c2ncc(Cl)c(Cl)c2Cl)c(=O)n(-c2ccccc2)n1C | -3 | 4 | 0 | 2 | -22 | 1 | . | .
CC(=O)Nc1cccc(C(=O)/C=C/c2ccc(N(C)C)cc2)c1 | 196* | 56* | -174 | -219 | -81 | 73* | 51* | 14
CCN1C(=S)N[C@@H](CCc2ccccc2)C(C(=O)OC)=C1C | 0 | -1 | 1 | -8 | -7 | 4 | . | .
O=C(NNC(=O)c1cccc2ccccc12)c1ccc(-c2ccccc2)cc1 | 1 | 18* | -8 | -1 | -2 | 1 | 3 | 47*
O=S(=O)(Nc1ccc(-n2cnnn2)cc1)c1cccc(Cl)c1 | 1 | . | 2 | -14 | -17 | -1 | . | .
O=C(N/N=C/c1cc(Br)cc(Br)c1O)c1cccc(S(=O)(=O)N2CCOCC2)c1 | 69* | 1 | 11 | -54 | -11 | 2 | . | .
Cc1occc1C(=O)N(C)Cc1nc(-c2ccc(Cl)cc2)no1 | 5 | 5 | 0 | -3 | 4 | -5 | . | .
